Test results published in PubChem BioAssay AID1159580 (chemical genetic matrix, 2015).
Out of some 5,500 compounds screened, about 2,000 (36%) were called active. Not shown: some 18% with an inconclusive outcome. Rule as the data show it: active = normalized growth mostly below about 0.91 (no sharp cut-off); inconclusive = no clear call, values can overlap the other calls; inactive = mostly above about 0.92. Some of the results follow.

Assay: chemical genetic growth profiling, strain panel (AID 1159580);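 also: tested at 20 µM; growth read once vehicle control cultures reached saturation at 30 °C; 1 = growth at the plate median or of vehicle wells; lower values mean less growth of the strain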
Settings: S. cerevisiae deletion strains, growth OD

Measured: normalized growth

CCCN(CCC)CCc1ccc(O)c(O)c1
inactive: locus YAL040C, strain CLN3, active compounds read low 1.03 | locus YCL061C, strain MRC1 (second series), active compounds read low 1 | locus YDR363W, strain ESC2, active compounds read low 1.04 | locus YER002W, strain NOP16, active compounds read low 1.01 | locus YGR078C, strain PAC10, active compounds read low 0.992 | locus YMR263W, strain SAP30, active compounds read low 0.995 | locus YNL153C, strain GIM3, active compounds read low 1 | locus YNL175C, strain NOP13, active compounds read low 0.997 | locus YNL197C, strain WHI3, active compounds read low 1 | locus YNL224C, strain SQS1, active compounds read low 0.994 | locus YNL322C, strain KRE1, active compounds read low 1.02 | locus YOR083W, strain WHI5 (second series), active compounds read low 1.01 | locus YPL241C, strain CIN2, active compounds read low 1
